Measured values as given in PubChem BioAssay (NCATS).
Results filed as inconclusive are left out. Calls of active or inactive are those of the source. Unless noted, calls come from the whole dose curve; as a rule, active = well fitted curve in either direction with a large enough effect (not every such curve was filed as active); inconclusive = small, poorly fitted or top-dose-only effect, or another doubt; inactive = flat fitted curve, though single readings scatter.

How the values were obtained:
[1] = AP1 Signaling Pathway (AID 357); conditions: ME-180 AP-1-bla reporter, EGF-induced, beta-lactamase ratio, 5 h; at 17.2 µM (top of the series) unless noted;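 note: ME-180 reporter cells stimulated with EGF at its EC50 level; % is set by controls: 0 for no effect and ±100 for the full control effect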
Summary of the method: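 Read-out was the 460nm/530nm emission ratio (excitation 405nm) after CCF4 loading for 2.5 hours at room temperature. Cells carried an AP-1-driven beta-lactamase reporter, were stimulated with EC50 EGF plus compound for 5 hours, and AC50 values came from titrations.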

[2] = NFAT Signaling Pathway (AID 444); conditions: Jurkat NFAT-bla M1, carbachol, beta-lactamase ratio, 5 h; at 17.2 µM (top of the series) unless noted;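 note: carbachol stimulus at about its EC50 of 1 µM final; % is set by controls: 0 for no effect and ±100 for the full control effect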
Summary of the method: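 Jurkat cells with NFAT-driven β-lactamase reporter and co-expressed M1 receptor, stimulated with carbachol (final 1 uM, ~EC50), compound titration, 5 h at 37 °C. CCF4 loaded 1 h at RT; 460/530 nm ratio gave %activity and AC50.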

[3] = Stat Signaling Pathway (AID 446); conditions: ME-180 SIE beta-lactamase reporter, IL-6 stimulated, 5 h; at 17.2 µM (top of the series) unless noted;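 note: ME-180 cervical cancer cells given 40 pM IL-6 alongside compound; SIE-controlled beta-lactamase reporter measured as 460/530 nm FRET emission ratio; % is set by controls: 0 for no effect and ±100 for the full control effect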
Summary of the method: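 Overnight-plated ME-180 cells bearing a STAT Inducible Element beta-lactamase reporter; 5 h co-exposure to compound and 40 pM IL-6; values normalized to 300 pM IL-6 and 125 nM JAK inhibitor controls.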

[4] = biological target: Glucocorticoid receptor (Homo sapiens) (UniProt P04150); assay: GR-GFP Redistribution (AID 450;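 active = compounds whose dose series gives a full or clear partial fitted curve of increased nuclear translocation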; note: potency is the fitted concentration of half-maximal effect)
[5] = biological target: Glucocorticoid receptor (Homo sapiens) (UniProt P04150); assay: GR-EFC Redistribution (AID 451; calls by dose curve; note: potency is the fitted concentration of half-maximal effect); conditions: CHO-K1 GR-EFC translocation, beta-gal luminescence, 2 h
Summary of the method: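 CHO-K1 cells expressing nuclear EA and GR-ED fragments of b-gal; compounds titrated up to 46 uM final, 2 h at 37 C. GR nuclear translocation read as complemented b-gal luminescence after 1 h RT detection.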

[6] = biological target: Mitogen-activated protein kinase 10 (Mus musculus) (UniProt Q61831); assay: JNK3 AlphaScreen Assay (AID 530);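 note: kinase came from lysate of stimulated human HepG2 cells; signal reports phosphorylation of biotinylated GST-cJun 1-79 at Ser73 with 10 µM ATP; % is set by controls: 0 for no effect and ±100 for the full control effect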
Summary of the method: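 Activity was read by AlphaScreen after JNK3-containing HepG2 lysate (cytokine pre-activated) phosphorylated biotinylated GST-cJun with 10 uM ATP at room temperature. Phospho-Ser73 cJun antibody with Protein-A acceptor beads provided detection.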

[7] = biological target: 3',5'-cyclic-AMP phosphodiesterase 4B (Homo sapiens) (UniProt Q07343); assay: qHTS Assay for Inhibitors of PDE-IV (AID 607; active = well fitted activation curve with a large enough effect in the main read-out, with a control signal flat, not every such curve was filed as active; note: % of control where 0% means no effect)
Summary of the method: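 Live HEK293 cells with a modified cyclic nucleotide-gated (CNG) channel report intracellular cAMP via membrane-potential dye fluorescence (ex 535/em 590 nm). Endogenous PDE-IV was targeted. Compounds were tested at up to 22.9 uM final; RO 20-1724 100 uM served as control.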

[8] = qHTS Assay for Identification of Small Molecule Antagonists for NFkB Signaling Pathway (AID 895; active = well fitted inhibition curve with a large enough effect in the signal ratio, with a control signal flat, not every such curve was filed as active; the % refers to the signal ratio; note: % is set by controls: 0 for no effect and ±100 for the full control effect)
Summary of the method: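 ME-180 NFkB-bla cells (beta-lactamase under NFkB response element), plated overnight, treated with compound then 10 pM TNF alpha (about EC50) for 5 hrs at 37 C. LiveBLAzer FRET read at 460/530 nm emission, 405 nm excitation.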

[9] = qHTS Assay for Identification of Small Molecule Agonists for Thrombopoietin (TPO) Signaling Pathway (AID 917; active = well fitted curve in the direction sought with a large enough effect; an effect the other way counts as inactive or inconclusive; note: % is set by controls: 0 for no effect and ±100 for the full control effect)
Summary of the method: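 Cell-based luciferase reporter screen. Mouse Ba/F3 line stably expressing human TPO receptor; IL-3 removed overnight before plating. Co-treatment with compound and EC50 TPO (26 pM), 24 hrs at 37 C, then luminescence.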

[10] = biological target: Muscarinic acetylcholine receptor M1 (Rattus norvegicus) (UniProt P08482); assay: qHTS Assay for Antagonists of Acetylcholine Muscarinic M1 Receptor: Kinetic Measurement of Intracellular Calcium Response (AID 943; active = well fitted curve in the direction sought with a large enough effect; an effect the other way counts as inactive or inconclusive;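 note: Fluo-4 calcium signal as peak divided by basal fluorescence over 4 min; nearly all actives have a fitted effect of over 75% in size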)
Summary of the method: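 Antagonism is measured as inhibition of the carbachol-evoked calcium rise in CHO cells transfected with rat M1. Cells are dye-loaded, exposed to compound for 10 min, then stimulated with 100 nM carbachol (EC80).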

[11] = biological target: Pyruvate kinase (Leishmania mexicana) (UniProt Q27686); assay: qHTS Validation Assay for Inhibitors of Leishmania Mexicana Pyruvate Kinase (AID 945; active = well fitted curve in the direction sought with a large enough effect; an effect the other way counts as inactive or inconclusive;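 note: 0% = DMSO only neutral control wells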)
Summary of the method: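 Pyruvate kinase activity of E451W LmPYK (0.2 nM) was followed as ATP output after 1 h at room temperature with 0.5 mM PEP and 0.1 mM ADP, detected by PKLight luminescence.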

[12] = biological target: Pyruvate kinase PKM (Homo sapiens) (UniProt P14618); assay: qHTS Assay for Activators of Human Muscle Pyruvate Kinase (AID 954; active = well fitted curve in the direction sought with a large enough effect, not every such curve was filed as active;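 note: 0% = uninhibited enzyme and -100% = no enzyme or full thiadiazolimine inhibition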)
Summary of the method: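 Screening used highly purified human pyruvate kinase M2 under submaximal activity, with PEP at its Km and ADP below Km. After an hour at room temperature, ATP was read by luciferase luminescence.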

[13] = biological target: Alpha-galactosidase A (Homo sapiens) (UniProt P06280); assay: Counterscreen for Glucocerebrosidase Inhibitors: qHTS Assay for Human alpha-Galactosidase at pH 4.5 (AID 992; active = well fitted curve in the direction sought with a large enough effect; an effect the other way counts as inactive or inconclusive; note: 0% is about no effect)
Summary of the method: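 Each compound is preincubated briefly with 2 nM enzyme before substrate addition (80 uM); plates then sit 20 min at ambient temperature, are quenched with 1M NaOH/1M glycine, and read fluorometrically.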

[14] = biological target: alpha-glucosidase (Oryza sativa, rice) (UniProt Q653V4); assay: Counterscreen for Glucocerebrosidase Inhibitors: qHTS Assay for Rice alpha-Glucosidase at pH 5.0 (AID 997; active = well fitted curve in the direction sought with a large enough effect; an effect the other way counts as inactive or inconclusive;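 note: 0% = full activity with enzyme and -100% = basal without enzyme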)
Summary of the method: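 Endpoint fluorogenic assay at pH 5.0: compounds (0.7 nM to 77 uM) titrated against 4 nM rice enzyme and 400 uM 4-MU-alpha-glucoside for 20 min at room temperature; NaOH/glycine stop, read ex 365/em 440 nm, Hill-fitted AC50.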

[15] = biological target: Ubiquitin carboxyl-terminal hydrolase 1 (Homo sapiens) (UniProt O94782); assay: Inhibitors of USP1/UAF1: Pilot qHTS (AID 504865; active = well fitted curve in the direction sought with a large enough effect; an effect the other way counts as inactive or inconclusive;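 note: rhodamine fluorescence freed from ubiquitin-rhodamine substrate followed over time; top concentration of the series differs between compounds; % is set by controls: 0 for no effect and ±100 for the full control effect; nearly all actives have a fitted effect of over 35% in size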)
Summary of the method: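 In 50mM HEPES pH 7.8 containing 0.5mM EDTA, 1mM TCEP, 0.1 mg/ml BSA and 0.01% Tween-20, 1nM USP1/UAF1 is exposed to compound for 15 min, then Ub-Rho (150nM final) is added and fluorescence is read over time.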

[16] = biological target: Muscarinic acetylcholine receptor M1 (Rattus norvegicus) (UniProt P08482); assay: qHTS Assay for Antagonists of Acetylcholine Muscarinic M1 Receptor: Measurement of IP-One Response (AID 944; active = well fitted curve in the direction sought with a large enough effect; an effect the other way counts as inactive or inconclusive; note: nearly all actives have a fitted effect of over 75% in size)
Summary of the method: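 Antagonist mode with rat M1 receptor transfected into CHO cells. Compound is added first for 10 min, carbachol at its EC80 follows for 30 min, and lysis reagents then allow TR-FRET detection of accumulated IP1.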

[17] = biological target: Guanine nucleotide-binding protein G(i) subunit alpha-1 (Homo sapiens) (UniProt P63096); assay: qHTS Assay for Inhibitors of RGS12 GoLoco Motif Activity (Green Fluorophore) (AID 879; active = well fitted curve in the direction sought with a large enough effect; an effect the other way counts as inactive or inconclusive;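 note: 0% = labeled peptide with Gαi1 and full inhibition = labeled peptide alone without protein; negative values mean loss of peptide binding seen as reduced polarization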)
Summary of the method: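 A drop in FITC polarization marked displacement of the FITC-tagged RGS12 GoLoco peptide (10 nM) from Gαi1 (50 nM). Compounds were incubated 10 min at room temperature in Tris pH 7.5 buffer containing 150 mM NaCl, 0.1 mM GDP and 0.05% NP40; unlabeled peptide titration served as control.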

[18] = biological target: Cytochrome P450 3A4 (Homo sapiens) (UniProt P08684); assay: qHTS Assay for Activators of Cytochrome P450 3A4 (AID 885; active = well fitted curve in the direction sought with a large enough effect; an effect the other way counts as inactive or inconclusive; note: nearly all actives have a fitted effect of over 65% in size)
Summary of the method: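 Using 20nM recombinant human CYP3A4 in potassium phosphate (200mM), substrate Luciferin-PPXE at 25uM, luminescent luciferin detection followed a 60-min RT NADPH reaction; data scaled to 57 uM ketoconazole.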

Sequence of 3',5'-cyclic-AMP phosphodiesterase 4B (Homo sapiens) (Q07343 whole entry, looked up): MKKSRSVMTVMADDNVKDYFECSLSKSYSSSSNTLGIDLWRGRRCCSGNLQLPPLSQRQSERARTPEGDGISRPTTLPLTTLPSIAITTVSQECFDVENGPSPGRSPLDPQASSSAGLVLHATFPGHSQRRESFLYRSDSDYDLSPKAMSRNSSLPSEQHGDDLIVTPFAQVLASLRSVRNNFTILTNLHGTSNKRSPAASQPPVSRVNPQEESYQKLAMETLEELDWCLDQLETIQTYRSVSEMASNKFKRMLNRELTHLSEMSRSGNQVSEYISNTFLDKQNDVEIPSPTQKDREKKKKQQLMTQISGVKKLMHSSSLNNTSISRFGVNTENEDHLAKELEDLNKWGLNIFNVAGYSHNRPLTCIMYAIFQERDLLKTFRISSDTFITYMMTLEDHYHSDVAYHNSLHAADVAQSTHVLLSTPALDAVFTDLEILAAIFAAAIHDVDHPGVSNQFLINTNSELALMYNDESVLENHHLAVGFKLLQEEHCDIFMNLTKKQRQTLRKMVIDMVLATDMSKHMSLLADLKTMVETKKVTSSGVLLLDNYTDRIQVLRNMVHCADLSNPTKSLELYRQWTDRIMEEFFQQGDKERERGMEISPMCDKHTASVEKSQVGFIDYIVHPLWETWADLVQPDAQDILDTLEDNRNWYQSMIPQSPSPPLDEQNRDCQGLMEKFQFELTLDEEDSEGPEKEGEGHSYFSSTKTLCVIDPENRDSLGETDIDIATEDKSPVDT
Sequence of Alpha-galactosidase A (Homo sapiens) (P06280 whole entry, looked up): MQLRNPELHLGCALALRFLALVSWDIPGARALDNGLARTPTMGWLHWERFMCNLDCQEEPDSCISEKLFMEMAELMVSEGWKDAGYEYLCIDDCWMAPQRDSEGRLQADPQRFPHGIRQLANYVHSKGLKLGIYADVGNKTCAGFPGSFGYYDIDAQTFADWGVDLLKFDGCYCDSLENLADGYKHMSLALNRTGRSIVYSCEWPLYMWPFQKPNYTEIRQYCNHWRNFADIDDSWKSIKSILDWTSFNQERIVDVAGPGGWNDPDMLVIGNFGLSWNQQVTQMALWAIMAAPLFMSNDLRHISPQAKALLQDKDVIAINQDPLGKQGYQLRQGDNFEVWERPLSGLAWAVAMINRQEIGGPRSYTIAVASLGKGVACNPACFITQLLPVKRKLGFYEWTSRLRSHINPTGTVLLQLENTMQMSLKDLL
Sequence of Pyruvate kinase PKM (Homo sapiens) (P14618 whole entry, looked up): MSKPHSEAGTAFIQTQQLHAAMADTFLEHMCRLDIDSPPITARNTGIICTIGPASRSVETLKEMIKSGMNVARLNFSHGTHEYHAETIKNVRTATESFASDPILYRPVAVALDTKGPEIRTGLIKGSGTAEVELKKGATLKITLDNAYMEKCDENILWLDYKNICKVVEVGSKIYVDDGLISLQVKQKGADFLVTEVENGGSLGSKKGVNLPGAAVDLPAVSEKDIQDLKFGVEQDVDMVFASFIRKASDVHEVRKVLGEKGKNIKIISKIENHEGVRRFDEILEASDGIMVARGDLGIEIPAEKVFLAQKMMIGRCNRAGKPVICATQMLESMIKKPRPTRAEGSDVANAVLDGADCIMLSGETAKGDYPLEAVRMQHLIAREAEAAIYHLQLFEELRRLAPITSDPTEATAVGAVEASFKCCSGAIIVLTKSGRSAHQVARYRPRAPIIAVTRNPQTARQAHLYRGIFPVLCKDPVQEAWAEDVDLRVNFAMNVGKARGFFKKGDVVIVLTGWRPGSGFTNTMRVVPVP
Sequence of Glucocorticoid receptor (Homo sapiens) (P04150 whole entry, looked up, the tested form may be a part): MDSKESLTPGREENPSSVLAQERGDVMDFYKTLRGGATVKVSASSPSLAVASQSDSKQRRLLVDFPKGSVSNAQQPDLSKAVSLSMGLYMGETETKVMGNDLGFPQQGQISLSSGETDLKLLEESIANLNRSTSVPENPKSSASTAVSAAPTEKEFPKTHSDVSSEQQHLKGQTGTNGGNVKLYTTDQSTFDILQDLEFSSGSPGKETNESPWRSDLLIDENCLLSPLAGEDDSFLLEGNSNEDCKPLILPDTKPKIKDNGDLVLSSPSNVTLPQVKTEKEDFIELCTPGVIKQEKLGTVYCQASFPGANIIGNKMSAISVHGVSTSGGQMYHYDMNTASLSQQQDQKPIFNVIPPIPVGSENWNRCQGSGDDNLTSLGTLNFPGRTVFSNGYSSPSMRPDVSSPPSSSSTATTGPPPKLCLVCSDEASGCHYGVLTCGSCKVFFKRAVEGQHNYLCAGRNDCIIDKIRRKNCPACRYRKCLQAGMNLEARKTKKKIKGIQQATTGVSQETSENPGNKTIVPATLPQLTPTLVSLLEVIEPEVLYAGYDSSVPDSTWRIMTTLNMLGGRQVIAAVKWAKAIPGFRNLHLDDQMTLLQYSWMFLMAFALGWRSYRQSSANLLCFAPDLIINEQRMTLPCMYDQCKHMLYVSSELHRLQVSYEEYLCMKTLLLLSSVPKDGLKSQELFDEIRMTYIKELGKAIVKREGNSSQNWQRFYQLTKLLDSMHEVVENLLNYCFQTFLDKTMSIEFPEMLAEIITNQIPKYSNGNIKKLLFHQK
Sequence of Pyruvate kinase (Leishmania mexicana) (Q27686 2-499 E452W): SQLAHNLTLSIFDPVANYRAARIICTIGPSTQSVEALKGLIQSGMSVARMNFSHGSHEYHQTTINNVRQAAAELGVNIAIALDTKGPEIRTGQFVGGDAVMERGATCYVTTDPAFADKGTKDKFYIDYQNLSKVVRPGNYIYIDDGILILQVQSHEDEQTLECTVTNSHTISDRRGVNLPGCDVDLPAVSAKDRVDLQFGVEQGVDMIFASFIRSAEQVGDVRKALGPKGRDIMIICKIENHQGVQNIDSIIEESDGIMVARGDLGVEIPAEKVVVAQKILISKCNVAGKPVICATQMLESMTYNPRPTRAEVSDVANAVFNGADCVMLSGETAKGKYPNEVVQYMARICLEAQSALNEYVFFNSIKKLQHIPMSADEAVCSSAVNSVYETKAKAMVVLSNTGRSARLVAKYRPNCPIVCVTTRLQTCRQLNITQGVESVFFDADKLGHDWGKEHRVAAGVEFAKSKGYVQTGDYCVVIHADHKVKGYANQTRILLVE
Sequence of Muscarinic acetylcholine receptor M1 (Rattus norvegicus) (P08482 whole entry, looked up): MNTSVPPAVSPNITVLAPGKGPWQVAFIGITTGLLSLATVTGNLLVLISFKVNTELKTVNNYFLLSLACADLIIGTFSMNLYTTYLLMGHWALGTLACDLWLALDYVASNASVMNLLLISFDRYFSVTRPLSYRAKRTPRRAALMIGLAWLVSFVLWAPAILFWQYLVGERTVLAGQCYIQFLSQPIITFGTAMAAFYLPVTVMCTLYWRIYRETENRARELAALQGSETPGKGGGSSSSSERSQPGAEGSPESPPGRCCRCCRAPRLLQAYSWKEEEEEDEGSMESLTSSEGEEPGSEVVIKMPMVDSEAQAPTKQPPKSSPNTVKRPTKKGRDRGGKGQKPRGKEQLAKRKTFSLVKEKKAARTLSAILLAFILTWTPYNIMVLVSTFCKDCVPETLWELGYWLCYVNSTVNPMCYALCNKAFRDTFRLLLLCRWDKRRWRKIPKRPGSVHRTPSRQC
Sequence of Guanine nucleotide-binding protein G(i) subunit alpha-1 (Homo sapiens) (P63096 whole entry, looked up): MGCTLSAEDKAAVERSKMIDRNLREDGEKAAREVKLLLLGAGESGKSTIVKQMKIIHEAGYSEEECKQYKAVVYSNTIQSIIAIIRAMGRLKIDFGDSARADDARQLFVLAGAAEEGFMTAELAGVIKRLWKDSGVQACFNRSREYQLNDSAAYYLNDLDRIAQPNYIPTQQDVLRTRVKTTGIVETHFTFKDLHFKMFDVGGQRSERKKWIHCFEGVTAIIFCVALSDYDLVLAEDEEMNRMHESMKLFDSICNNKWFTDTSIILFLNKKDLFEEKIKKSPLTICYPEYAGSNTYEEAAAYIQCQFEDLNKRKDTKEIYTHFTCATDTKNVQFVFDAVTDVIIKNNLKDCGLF
Sequence of Cytochrome P450 3A4 (Homo sapiens) (P08684 whole entry, looked up): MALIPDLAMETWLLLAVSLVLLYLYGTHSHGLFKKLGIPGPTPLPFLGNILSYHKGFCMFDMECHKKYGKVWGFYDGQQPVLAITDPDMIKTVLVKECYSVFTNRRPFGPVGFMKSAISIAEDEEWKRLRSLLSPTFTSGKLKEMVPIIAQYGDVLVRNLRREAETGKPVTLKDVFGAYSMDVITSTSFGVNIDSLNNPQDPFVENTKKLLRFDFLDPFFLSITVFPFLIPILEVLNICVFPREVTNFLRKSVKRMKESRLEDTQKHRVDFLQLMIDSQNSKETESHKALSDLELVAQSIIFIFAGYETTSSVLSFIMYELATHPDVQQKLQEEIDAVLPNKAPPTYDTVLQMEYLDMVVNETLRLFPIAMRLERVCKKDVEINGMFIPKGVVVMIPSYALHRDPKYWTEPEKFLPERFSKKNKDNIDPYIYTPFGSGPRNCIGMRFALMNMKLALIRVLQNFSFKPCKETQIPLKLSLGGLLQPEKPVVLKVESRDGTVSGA

Cc1cc(N2CCCCC2)nc2ccc(Cc3ccc4nc(N5CCCCC5)cc(C)c4c3)cc12
inactive: activity change, negative = inhibition [1] -0.0465% [at 7.69 µM] | activity change, negative = inhibition [2] -1.68% [at 7.69 µM] | activity, negative = inhibition [3] 8.27% [at 7.69 µM] | Potency [4] > 46 µM | Potency [5] > 9.22 µM | activity change, negative = inhibition [6] 13.5% [at 11.4 µM]

O=C(O)[C@@H]1CCCN[C@H]1C(=O)O
inactive: activity change, negative = inhibition [1] 13% [at 38 µM] | activity change, negative = inhibition [2] -7.71% [at 38 µM] | activity, negative = inhibition [3] -12.9% [at 38 µM] | Potency [4] > 46 µM | Potency [5] > 46 µM | Potency [6] | Potency [7] | Potency [8] | Potency [9] | Potency [10] | Potency [11] | outcome [12] | outcome [13] | outcome [14]

CCCCOc1ccccc1P(=O)(O)CP(=O)(c1ccccc1)c1ccccc1
inactive: activity change, negative = inhibition [1] -13.5% | activity change, negative = inhibition [2] -17% | activity, negative = inhibition [3] -14.9% | Potency [4] > 20.6 µM

Cn1c(N)c(C#N)c(C#N)c1-c1ccccc1
inactive: activity change, negative = inhibition [1] -21.2% | activity change, negative = inhibition [2] 4.54% | activity, negative = inhibition [3] -8.46% | Potency [4] > 20.6 µM

CN(C)C(=O)c1ccc(-c2ccc3ncnc(NC4CC4)c3c2)cc1
inactive: activity change, negative = inhibition [1] -22.9% [at 7.69 µM] | activity change, negative = inhibition [2] 12.3% [at 7.69 µM] | activity, negative = inhibition [3] -3.61% [at 7.69 µM] | Potency [4] > 46 µM | Potency [5] > 46 µM | Potency [6] | Potency [7] | Potency [15]

COc1ccc(C2CC(c3ccc(C)cc3)Nc3nc(N)nn32)cc1 (centres undefined)
inactive: activity change, negative = inhibition [1] -10.4% | activity change, negative = inhibition [2] 11.6% | activity, negative = inhibition [3] 1.75% | Potency [4] > 20.6 µM

CCCCSc1nnc(-c2ccc(NC(C)=O)cc2)n1C
inactive: activity change, negative = inhibition [1] -14.2% | activity change, negative = inhibition [2] 12.4% | activity, negative = inhibition [3] 0.987% | Potency [4] > 20.6 µM

COc1ccc(C=NCCC2(O)CC(C)N(C)CC2C)cc1 (centres undefined)
inactive: activity change, negative = inhibition [1] -0.876% | activity change, negative = inhibition [2] 9.42% | activity, negative = inhibition [3] 11.9% | Potency [4] > 20.6 µM

N[C@H](Cc1cccc(-c2ccccc2CP(=O)(O)O)c1)C(=O)O
inactive: activity change, negative = inhibition [1] 8.92% [at 38 µM] | activity change, negative = inhibition [2] 12.7% [at 38 µM] | activity, negative = inhibition [3] 1.71% [at 38 µM] | Potency [4] > 46 µM | Potency [5] > 46 µM | Potency [6] | Potency [7] | Potency [8] | Potency [9] | Potency [16] | Potency [11] | outcome [12] | outcome [13] | outcome [14]

COc1cccc(OC)c1OCCNC[C@@H]1CSc2ccccc2O1
inactive: activity change, negative = inhibition [1] 18% [at 38 µM] | activity change, negative = inhibition [2] -12.7% [at 38 µM] | activity, negative = inhibition [3] -23.8% [at 38 µM] | Potency [4] > 46 µM | Potency [5] > 46 µM | Potency [6] | Potency [7] | outcome [17] | Potency [8] | Potency [9] | Potency [11] | outcome [12] | outcome [13] | outcome [14]

NC(=S)c1ccc[n+]([C@@H]2O[C@@H](COP(=O)([O-])OP(=O)(O)OC[C@@H]3O[C@@H](n4cnc5c(N)ncnc54)[C@@H](OP(=O)(O)O)[C@H]3O)[C@@H](O)[C@H]2O)c1
inactive: activity change, negative = inhibition [1] 5.32% [at 38 µM] | activity change, negative = inhibition [2] -7.28% [at 38 µM] | activity, negative = inhibition [3] 1.28% [at 38 µM] | Potency [4] > 46 µM | Potency [5] > 46 µM | Potency [6] | Potency [7] | outcome [17] | Potency [18] | Potency [9] | Potency [16] | Potency [11] | outcome [12] | outcome [13] | outcome [14]

CN(C)c1nc2sc3c(c2c(=O)n1C)CC(C)(C)OC3
inactive: activity change, negative = inhibition [1] -6.89% | activity change, negative = inhibition [2] -2.36% | activity, negative = inhibition [3] 10.9% | Potency [4] > 20.6 µM

CCCCCC[C@@H]([C@H](C)O)n1cnc2c(N)ncnc21
inactive: activity change, negative = inhibition [1] -20.5% [at 38 µM] | activity change, negative = inhibition [2] -4.53% [at 38 µM] | activity, negative = inhibition [3] 25.6% [at 38 µM] | Potency [4] > 46 µM | Potency [5] > 46 µM | Potency [6] | Potency [7] | Potency [9] | Potency [10] | Potency [16] | Potency [11] | outcome [12] | outcome [13] | outcome [14]
